Source: PubChem BioAssay
Activity calls are given as the source filed them. No rule for the calls is given here.

What follows are molecules tested on Aerobactin synthetase IucA (Klebsiella pneumoniae, hypervirulent) (assay: IucA enzyme inhibition, biochemical, LOPAC library, absorbance readout (AID 1346212;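 also: 100% = no compound wells and 0% = no enzyme wells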)). Details: IucA enzyme assay, absorbance (OD) readout; hits give low values;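 tested at 8 µM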.

Row | Structure (SMILES) | remaining activity
1 | O=c1[nH]c2ccccc2c2ccccc12 | 97.7% (inactive)
2 | c1ccc2nc(C3=NCCN3)ccc2c1 | 121% (inactive)
3 | Cn1cc(C2=C(c3ccc(Cl)cc3Cl)C(=O)NC2=O)c2ccccc21 | 116% (inactive)
4 | OC(CN1CCC(Cc2ccc(F)cc2)CC1)c1ccc(Cl)cc1 (stereo not given) | 99.6% (inactive)
5 | COc1cc2c(cc1OC)-c1cc(=Nc3c(C)cc(C)cc3C)n(C)c(=O)n1CC2 | 97.5% (inactive)
6 | Cc1cnc(C(=O)NCCc2ccc(S(=O)(=O)NC(=O)NC3CCCCC3)cc2)cn1 | 81% (inactive)
7 | COc1ccc(CC(C)NCC(O)c2ccc(O)c(NC=O)c2)cc1 (stereo not given) | 102% (inactive)
8 | CC(N)=O | 124% (inactive)
9 | O=C(O)CNC(=O)C(CS)Cc1ccccc1 (stereo not given) | 119% (inactive)
10 | Cn1cc(C(F)(F)F)nc1-c1ccc(OCC(O)CNCCOc2ccc(O)c(C(N)=O)c2)cc1 (stereo not given) | 96.8% (inactive)
11 | N#CC(C#N)=C(N)/C(C#N)=C/c1cc(O)c(O)c(O)c1 | 87.7% (inactive)
12 | c1ccc(C(NCCNC(c2ccccc2)c2ccccc2)c2ccccc2)cc1 | 117% (inactive)
13 | C=C[C@@]1(C)CC(=O)[C@]2(O)[C@@]3(C)[C@@H](O)CCC(C)(C)[C@@H]3[C@H](O)[C@H](OC(C)=O)[C@@]2(C)O1 | 107% (inactive)
14 | COc1ccc2c(c1OC)C(=O)O[C@@H]2[C@H]1c2c(cc3c(c2OC)OCO3)CCN1C | 112% (inactive)
15 | COc1ccccc1NC(=O)Nc1nc(-c2cccnc2)nc2ccccc12 | 105% (inactive)
16 | C=C[C@H]1CN2CC[C@H]1C[C@H]2[C@H](O)c1ccnc2ccc(OC)cc12 | 110% (inactive)
17 | C[N+](C)(C)CCOP(=O)(O)OP(=O)([O-])OC[C@H]1O[C@@H](n2ccc(N)nc2=O)[C@H](O)[C@@H]1O | 115% (inactive)
18 | NC(=NCCC[C@H](N)C(=O)O)NO | 101% (inactive)
19 | CN1CCCC1c1cccnc1 (stereo not given) | 115% (inactive)
20 | CCCn1c(=O)c2[nH]c(-c3ccc(S(=O)(=O)O)cc3)nc2n(CCC)c1=O | 111% (inactive)

Row | Structure (SMILES) | remaining activity
21 | CC(Oc1ccc(Oc2cnc3ccc(Cl)cc3n2)cc1)C(=O)O (stereo not given) | 108% (inactive)
22 | Nc1nc(Nc2ccccc2)nc2c1ncn2[C@@H]1O[C@H](CO)[C@@H](O)[C@H]1O | 106% (inactive)
23 | COc1cc2nc(N3CCN(C(=O)OCc4ccccc4)[C@H](C(=O)NC(C)(C)C)C3)nc(N)c2cc1OC | 91.6% (inactive)
24 | Brc1c(Br)c(Br)c2n[nH]nc2c1Br | 120% (inactive)
25 | NCCNS(=O)(=O)c1cccc2c(Cl)cccc12 | 96.1% (inactive)
26 | Nc1nccc2c1ncn2[C@@H]1O[C@H](CO)[C@@H](O)[C@H]1O | 95.9% (inactive)
27 | O=C(c1ccc(OCCCc2cnc[nH]2)cc1)C1CC1 | 100% (inactive)
28 | COC(=O)c1c(-c2cc(OC)c(OC)c(OC)c2)c2ccnc(OCc3ncccn3)c2c(=O)n1Cc1ccnc(C)c1 | 101% (inactive)
29 | CN(C)c1ccc(/C=C2\C(=O)Nc3ccccc32)cc1 | 95.7% (inactive)
30 | NOCC(=O)O | 124% (inactive)
31 | CC(C)C[C@H](NC(=O)[C@@H](O)[C@H](N)Cc1ccccc1)C(=O)O | 108% (inactive)
32 | NC(=O)C1=CN(C2OC(COP(=O)(O)OP(=O)(O)OC[C@H]3O[C@@H](n4cnc5c(N)ncnc54)C(OP(=O)(O)O)[C@H]3O)C(O)C2O)C=CC1 (stereo not given in full) | 112% (inactive)
33 | CO/N=C(\C(=O)N[C@@H]1C(=O)N2C(C(=O)O)=C(COC(C)=O)CS[C@H]12)c1csc(N)n1 (stereo in doubt) | 123% (inactive)
34 | CN=C(NC#N)Nc1ccc(C2=NNC(=O)CC2C)cc1 (stereo not given) | 104% (inactive)
35 | CNc1cc(NS(=O)(=O)c2ccc(N)cc2)nc(NC)n1 | 104% (inactive)
36 | CC(=O)O[C@H]1C[C@@]2(C)[C@@H](C[C@@H](O)[C@H]3[C@@]4(C)CC[C@@H](O)[C@@H](C)[C@@H]4CC[C@@]32C)/C1=C(\CCC=C(C)C)C(=O)O | 96.1% (inactive)
37 | Cc1cccc(C(=O)NCN2CCN(c3ccccc3C#N)CC2)c1 | 123% (inactive)
38 | CCn1ccnc1CC1COc2ccccc2O1 (stereo not given) | 112% (inactive)
39 | NC(=O)c1ncn([C@@H]2O[C@H](CO)[C@@H](O)[C@H]2O)c1O | 122% (inactive)
40 | CC(=O)S[C@@H]1CC2=CC(=O)CC[C@]2(C)[C@H]2CC[C@@]3(C)[C@@H](CC[C@@]34CCC(=O)O4)[C@H]12 | 108% (inactive)
